Hits are enriched below; roughly 2.2% of the tested compounds scored in any of these assays.
Efflux pump mplx: inhibitors of Candida efflux pumps in yeast, primary screen, S. cerevisiae, Nile Red, multiplex; S. cerevisiae Candida pump triplex; inhibition, % at 10 µM; AID 485275, 2010; 330,000 tested, 0.44% active;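 active = plate passing quality check with inhibition over a set limit, or well fluorescence over plate mean plus 4 SD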;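 also: Nile Red retained in pooled yeast measured as flow cytometry median fluorescence; higher means more Nile Red kept so more efflux inhibition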
SUMO Mot1 rescue: yeast Mot1-301 growth rescue at high temperature, primary screen, SUMOylation pathway inhibitor project, S. cerevisiae, ATP luminescence, 38.5C; AID 2716, 2010; 320,000 tested, 1% active; growth rescue, % at 18.8 µM; S. cerevisiae Mot1-301 growth rescue; percent above DMSO median, 100 means doubled;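 active = every valid replicate shows activation above 250% relative to neutral control wells; inactive = the rest, any valid replicate at or below 250%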
HGIII-sPLA2 inh: human group III sPLA2 inhibitors, primary screen, biochemical, QFRET, BODIPY PC-A2 liposome substrate | 370,000 tested, 0.56% active | inhibition, % at 12.2 µM | AID 743126, 2013 | QFRET BODIPY PC-A2 liposome hydrolysis, fluorescence;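 active = inhibition above mean plus 3 SD of compounds lying within the high and low control bounds, cut at about 19% in these data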
Target sequence (Q9NZ20 whole entry, looked up): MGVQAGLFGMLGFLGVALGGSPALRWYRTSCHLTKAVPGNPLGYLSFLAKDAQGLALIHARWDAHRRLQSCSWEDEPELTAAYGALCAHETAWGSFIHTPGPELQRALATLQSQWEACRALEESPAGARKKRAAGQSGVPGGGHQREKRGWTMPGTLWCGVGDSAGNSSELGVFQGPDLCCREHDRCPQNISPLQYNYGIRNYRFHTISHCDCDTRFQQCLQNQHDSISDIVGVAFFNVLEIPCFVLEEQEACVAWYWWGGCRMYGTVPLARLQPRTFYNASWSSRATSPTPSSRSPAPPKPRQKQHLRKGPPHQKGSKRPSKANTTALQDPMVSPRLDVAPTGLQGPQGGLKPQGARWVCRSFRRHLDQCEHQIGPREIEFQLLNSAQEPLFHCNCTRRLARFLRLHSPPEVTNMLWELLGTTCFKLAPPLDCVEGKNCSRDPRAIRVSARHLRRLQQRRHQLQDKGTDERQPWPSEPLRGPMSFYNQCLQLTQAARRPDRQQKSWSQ
SKN-1 block: suppressors of acrylamide-induced Pgst-4::GFP reporter in worms, primary screen, SKN-1 inhibitor project, whole organism, uHTS, GFP/RFP fluorescence ratio, strain VP596; C. elegans VP596 Pgst-4::GFP/RFP ratio, 24 h; inhibition, % at 21.8 µM; 360,000 tested, 0.49% active; AID 624304, 2012;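 active = interference check ratio from 0.5 to 1.5 plus GFP to RFP signal ratio inhibition reaching or exceeding a fixed threshold, cut at about 30% in these data, passing the limit was not always enough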
Yeast cmpd fluor: counter-screen for efflux pump inhibitors: compound fluorescence. shares compounds with Efflux pump mplx. S. cerevisiae AD/pABC3, flow cytometry. fluorescence ratio to DMSO, % at 10 µM. 1,700 tested, 4% active. AID 588517;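 active = fluorescence ratio to DMSO above its plate's cutoff, the plate mean ratio plus 5 SD, cut at about 210% in these data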;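 also: unstained yeast with no Nile Red so the signal is compound autofluorescence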
Mdr1 pump inh: inhibitors of Candida albicans Mdr1 efflux, confirmation, flow cytometry, singleplex, Cherry Pick1 set. shares compounds with Efflux pump mplx. S. cerevisiae AD/CaMDR1, Nile Red efflux. 1,700 tested, 1% active. inhibition, % at 10 µM; in the data active = inhibition above about 26%;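 also: higher means more Nile Red retained so more efflux inhibition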
Cdr2 pump inh: inhibitors of Candida albicans Cdr2 efflux pump, confirmation, S. cerevisiae AD/CaCDR2, flow cytometry, cherry pick 1, singleplex; shares compounds with Efflux pump mplx; Nile Red retention; Nile Red retention ratio vs DMSO, % at 10 µM; 1,700 tested, 4% active; AID 588520, 2011; in the data active = Nile Red retention ratio vs DMSO above about 190%;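 also: higher ratio means more blocking of Cdr2 efflux of the dye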
CaCdr1 efflux inh: inhibitors of Candida albicans Cdr1 efflux pump, confirmation, S. cerevisiae AD/CaCDR1, flow cytometry, cherry pick 1, singleplex | inhibition, % at 10 µM | Nile Red efflux | shares compounds with Efflux pump mplx | 1,700 tested, 1% active;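 active = inhibition above the screen-wide mean plus twice its standard deviation, cut at about 32% in these data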
Of the large screens only hits and unclear results are named; the others gave an inactive call (follow-up assays come after a bar, where shown).

Fc1ccccc1CNCc1ccc2c(c1)OCO2	none
c1ccc2c(c1)Cc1cc(CN3CCOCC3)ccc1-2	Efflux pump mplx 5.9 | Yeast cmpd fluor inactive | Mdr1 pump inh inactive | Cdr2 pump inh inactive | CaCdr1 efflux inh inactive
CCOC(=O)c1ccccc1N/C=C/C(=O)c1cccs1	none
COc1ccc(/C=N/OCC(=O)OCC(=O)N(C)c2ccccc2)cc1	none
CCOC(=O)c1ccccc1NC(=O)CSc1ccc(-c2cccnc2)nn1	Efflux pump mplx 1.5 | Yeast cmpd fluor inactive | Mdr1 pump inh inactive | Cdr2 pump inh inactive | CaCdr1 efflux inh inactive
CC(C)(C)c1cc(C(c2cccnc2)N2CCN(CCO)CC2)cc(C(C)(C)C)c1O (configuration not stated)	Efflux pump mplx 0.4 | Yeast cmpd fluor inactive | Mdr1 pump inh inactive | Cdr2 pump inh inactive | CaCdr1 efflux inh inactive
Cc1ccnc(N2C(=O)c3cccc4c([N+](=O)[O-])ccc(c34)C2=O)c1	Efflux pump mplx 0.9 | Yeast cmpd fluor inactive | Mdr1 pump inh inactive | Cdr2 pump inh inactive | CaCdr1 efflux inh inactive
Cc1ccc(OCc2nc(-c3ccccn3)no2)cc1	none
O=C(CNCCc1ccc(Cl)cc1)Nc1ccc(C(=O)N2CCCCC2)cc1	none
C=CCCC(=O)N(C)CCO	none
Fc1c(-c2ccc3ncnc(NCc4cccs4)c3c2)ccc2c1OCO2	none (no result: Efflux pump mplx, SUMO Mot1 rescue, SKN-1 block)
CCOC(=O)c1c(NC(=O)Cn2nc(C(=O)O)c3ccccc3c2=O)sc2c1CCC(C)C2 (configuration not stated)	Efflux pump mplx 0.5 (no result: SUMO Mot1 rescue) | Yeast cmpd fluor inactive | Mdr1 pump inh inactive | Cdr2 pump inh inactive | CaCdr1 efflux inh inactive
O=P1(NC2CCCCC2)OCC2(CO1)COP(=O)(NC1CCCCC1)OC2 (configuration not stated)	none (no result: Efflux pump mplx, SUMO Mot1 rescue)
COc1nc(NC23CC4CC(CC(C4)C2)C3)nc(OC)n1	Efflux pump mplx 0.5 | Yeast cmpd fluor inactive | Mdr1 pump inh inactive | Cdr2 pump inh inactive | CaCdr1 efflux inh inactive
O=C(CSc1nnc(Cc2cccs2)n1Cc1ccco1)Nc1ccc(Br)cc1	none | Yeast cmpd fluor inactive | Mdr1 pump inh inactive | Cdr2 pump inh inactive | CaCdr1 efflux inh inactive
COc1ccc(/C=c2\s/c(=C/C(=O)c3ccc(C)cc3)[nH]c2=O)c(OC)c1	Efflux pump mplx 18.8 | Yeast cmpd fluor inactive | Mdr1 pump inh inactive | Cdr2 pump inh inactive | CaCdr1 efflux inh inactive
CC(C)(C)C1CCC(OC(=O)C[N+]2(C)CCCC2)CC1 (configuration not stated)	Efflux pump mplx 0.5 | Yeast cmpd fluor inactive | Mdr1 pump inh inactive | Cdr2 pump inh 260 | CaCdr1 efflux inh inactive
O=C1/C(=C\c2ccco2)SC(=S)N1c1ccc(O)cc1	Efflux pump mplx 0.4 | Yeast cmpd fluor inactive | Mdr1 pump inh inactive | Cdr2 pump inh inactive | CaCdr1 efflux inh inactive
Cn1c(=O)c2cc(S(=O)(=O)NCCC(=O)NC3CCCCCCC3)ccc2n(C)c1=O	Efflux pump mplx 8.2 (no result: HGIII-sPLA2 inh) | Yeast cmpd fluor inactive | Mdr1 pump inh inactive | Cdr2 pump inh inactive | CaCdr1 efflux inh inactive
CCOc1ccc(CNC(=O)NS(=O)(=O)c2ccc(OC)cc2)cc1	Efflux pump mplx 5.9 | Yeast cmpd fluor inactive | Mdr1 pump inh inactive | Cdr2 pump inh inactive | CaCdr1 efflux inh inactive
NC(=O)COc1ccc(Nc2nnc(-c3ccc(O)cc3)c3ccccc23)cc1	none
Cc1nn(Cc2cccc(C(=O)NC34CC5CC(CC(C5)C3)C4)c2)c(C)c1Br	Efflux pump mplx 0.3 | Yeast cmpd fluor inactive | Mdr1 pump inh inactive | Cdr2 pump inh inactive | CaCdr1 efflux inh inactive
Nc1nc2c(F)cccc2s1	Efflux pump mplx 2.2 | Yeast cmpd fluor inactive | Mdr1 pump inh inactive | Cdr2 pump inh inactive | CaCdr1 efflux inh inactive
O=[N+]([O-])c1ccc(S(=O)(=O)Nc2nc(-c3ccccc3)cs2)cc1	none
CCOC(=O)c1sc2nc3c(SCC(=O)O)cc(C(=O)c4ccccc4O)cn3c(=O)c2c1C	Efflux pump mplx 1.5 | Yeast cmpd fluor inactive | Mdr1 pump inh inactive | Cdr2 pump inh inactive | CaCdr1 efflux inh inactive
Cc1cc(Cl)ccc1NC(=O)CSc1nnc(-c2ccncc2)n1Cc1ccco1	none
COc1cc(/C=C(\C#N)c2nc3ccccc3n2C)cc(OC)c1O	Efflux pump mplx 1.0 | Yeast cmpd fluor inactive | Mdr1 pump inh inactive | Cdr2 pump inh inactive | CaCdr1 efflux inh inactive
COc1cc(OC)cc(C(=O)N/N=C/c2ccc(OC)c(COc3ccc4ccccc4c3)c2)c1	Efflux pump mplx 0.6 | Yeast cmpd fluor inactive | Mdr1 pump inh inactive | Cdr2 pump inh inactive | CaCdr1 efflux inh inactive
COC(=O)c1sc(NC(=O)CSc2nnc(Cn3nnc4ccccc43)n2C)nc1C	Efflux pump mplx 14 | Yeast cmpd fluor inactive | Mdr1 pump inh inactive | Cdr2 pump inh inactive | CaCdr1 efflux inh inactive
CCc1nnc2n1N=C(c1ccc(OC)cc1)CS2	Efflux pump mplx 0.8 | Yeast cmpd fluor inactive | Mdr1 pump inh inactive | Cdr2 pump inh inactive | CaCdr1 efflux inh inactive
CCOC(=O)C1(C)CCCN1C(=O)c1ccc(C)cc1 (configuration not stated)	none (no result: Efflux pump mplx, SUMO Mot1 rescue)
COc1ccc2c(c1)N(C)/C(=C/c1cccc[n+]1C)S2	Efflux pump mplx 1.1 | Yeast cmpd fluor inactive | Mdr1 pump inh inactive | Cdr2 pump inh inactive | CaCdr1 efflux inh inactive
CCCCOCCCNC(=O)C[C@H]1C[C@@]2(C(=O)OC)C(=C[C@H](C(C)(C)C)O[C@@H]2C)N(CCC2=CCCCC2)C1=O	none (no result: Efflux pump mplx, SUMO Mot1 rescue, SKN-1 block)
COc1ccc2c(c1)CC/C(=C/c1ccco1)C2=O	Efflux pump mplx 20, SKN-1 block 60 | Yeast cmpd fluor inactive | Mdr1 pump inh inactive | Cdr2 pump inh inactive | CaCdr1 efflux inh inactive
O=C1C2C3C=CC(C3)C2C(=O)N1c1cccc2cccnc12 (configuration not stated)	none
Nc1c(C(=O)Nc2nccs2)sc2nc(-c3cccs3)cc(C(F)(F)F)c12	none
COc1ccc(CCNC(=O)c2ccc(-c3ccc([N+](=O)[O-])cc3Cl)o2)cc1	Efflux pump mplx 6.7 | Yeast cmpd fluor inactive | Mdr1 pump inh inactive | Cdr2 pump inh inactive | CaCdr1 efflux inh inactive
COC/C=C/C1=CC2=CC(=O)C(C)(OC(=O)c3cnc4ccccc4n3)C(=O)C2=CN1CC(C)C (configuration not stated)	Efflux pump mplx 0.9 (no result: HGIII-sPLA2 inh) | Yeast cmpd fluor inactive | Mdr1 pump inh inactive | Cdr2 pump inh inactive | CaCdr1 efflux inh inactive

High-throughput results from PubChem.
